Data from PubChem BioAssay (Tox21).
Where “and” joins values, the source holds several entries; their conditions need not be identical. Identical values can stand only once. Inconclusive results are not listed. Where a call stands in place of a potency, no number is given. Unmarked numbers belong to inactive results. Calls of active or inactive are those of the source. Calls follow the shape of the dose curve; as a rule, active = well fitted cell-killing curve with a large enough effect in the repeat runs; inconclusive = weak or mixed curves, or effect the other way; inactive = flat fitted curve, though single readings scatter.

test: qHTS assay to identify small molecule antagonists of the androgen receptor (AR) signaling pathway using the MDA cell line - cell viability counter screen (AID 743041; also: nearly all actives have a fitted effect of over 45% in size); details: MDA-kb2 viability, CellTiter-Fluor, 16 h, cells co-treated with R1881 androgen agonist; series mostly up to 70.3 µM; viability change, negative = cytotoxic: at the top concentration
Source text: National Center for Advancing Translational Sciences [NCATS]
NIH Chemical Genomics Center [NCGC]
U.S. Environmental Protection Agency [EPA]
National Institutes of Environmental Health Sciences [NIEHS]
National Toxicology Program [NTP]
U.S. Food and Drug Administration [FDA]
Androgen receptor (AR), a nuclear hormone receptor, plays a critical role in AR-dependent prostate cancer and other androgen related diseases. Endocrine disrupting chemicals (EDCs) and their interactions with steroid hormone receptors like AR may cause disruption of normal endocrine function as well as interfere with metabolic homeostasis, reproduction, developmental and behavioral functions. To identify the compounds that inhibit AR signaling, MDA-kb2 AR-luc cell line (from ATCC, deposited by Wilson et al.) was used to screen the Tox21 10K compound library. MDA-kb2 AR-luc cell line is human breast carcinoma cell line that was stably transfected with a luciferase reporter gene under control of the MMTV promoter containing response elements for both androgen receptor (AR) and glucocorticoid receptor (GR). The cytotoxicity of the Tox21 compound library against the MDA-kb2 AR-luc cell line was tested in parallel by measuring the cell viability using CellTiter-Fluor assay (Promega, Madison, WI) in the same wells.
Tox21 Assay Protocol Summary:
MDA-kb2 AR-luc cells were dispensed at 3,000 cells/4 uL/well of culture medium into white wall/solid-bottom 1536-well plates using a Multidrop Combi (ThermoFisher Scientific, Waltham, MA) dispenser. After the assay plates were incubated at a 37C and 0% CO2 for 5 hr, 23 nL of compounds dissolved in DMSO, positive controls or DMSO only was transferred to the assay plate by a Pintool station (Kalypsys, San Diego, CA), followed by addition of 1 uL of agonist (R1881) in culture medium using a Bioraptr Flying Reagent Dispenser (FRD) workstation (Beckman Coulter, Indianapolis, IN, USA). The plates were incubated at a 37C and 0% CO2 for 16 h. After 15.5 h incubation, 1uL of CellTiter-Fluor reagent (Promega) was added using a Bioraptr FRD to each plate for measuring cytotoxicity. The fluorescence intensity was quantified on a ViewLux plate reader (PerkinElmer, Shelton, CT) following 30 min incubation at 37C and 0% CO2.
Potency is read from the fitted curve at half-maximal effect.

SMILES | Potency | viability change, negative = cytotoxic [%]
Nc1ccc(O)c(C(=O)O)c1 | inactive | –
Nc1ccc(C(=O)O)cc1 | inactive | –
Cc1ccccc1C(OCCN(C)C)c1ccccc1 (stereo not given) | inactive | –
O=S(=O)(O)c1ccc2cc(O)ccc2c1 | inactive | –
c1ccc2[nH]ccc2c1 | inactive | –
CCCCC1C(=O)N(c2ccccc2)N(c2ccccc2)C1=O | inactive | –
Cc1ccc(O)cc1 | inactive | –
O=c1cc[nH]c(=S)[nH]1 | inactive | –
O=C(c1ccccc1)C(O)c1ccccc1 (stereo not given) | inactive | –
O=C(O)CS | inactive | –
CCCCOC(=O)CC(CC(=O)OCCCC)(OC(C)=O)C(=O)OCCCC | inactive | –
CC1(C)[C@@H]2CC[C@@]1(C)C(=O)C2 | inactive | –
Nc1ccn([C@H]2CC[C@@H](CO)O2)c(=O)n1 | inactive | –
O=C(O)CCCCCCCC(=O)O | inactive | –
C[C@]12C=CC(=O)C=C1CC[C@@H]1[C@@H]2[C@@H](O)C[C@@]2(C)[C@H]1CC[C@]2(O)C(=O)CO | inactive | –
CC(C)[C@@H]1CC[C@@H](C)C[C@H]1O | inactive | –
NNC(=O)c1ccncc1 | inactive | –
Cc1cc(=O)n(-c2ccccc2)n1C | inactive | –
CCCNC(=O)NS(=O)(=O)c1ccc(Cl)cc1 | inactive | –
COc1ccc2[nH]cc(CCNC(C)=O)c2c1 | inactive | –

SMILES | Potency | viability change, negative = cytotoxic [%]
OCCc1ccccc1 | inactive | –
Cc1ccc(S(=O)(=O)NC(=O)NN2CCCCCC2)cc1 | inactive | –
COc1c2occc2cc2ccc(=O)oc12 | inactive | –
Cn1c(=O)c2[nH]cnc2n(C)c1=O | inactive | –
Cn1cc[nH]c1=S | inactive | –
Cc1ccc(C)c(OCCCC(C)(C)C(=O)O)c1 | inactive | –
O=C(O)CCCCC(=O)O | inactive | –
NC(=O)c1ccccc1O | inactive | –
NC(=O)NC1NC(=O)NC1=O (stereo not given) | inactive | –
NS(=O)(=O)c1cc(C(=O)O)c(NCc2ccco2)cc1Cl | inactive | –
CC(O)CN(CCN(CC(C)O)CC(C)O)CC(C)O (stereo not given) | inactive | –
Oc1ccc(/C=C/c2cc(O)cc(O)c2)cc1 | inactive | –
O=C(O)c1cc(N=Nc2ccc(S(=O)(=O)Nc3ccccn3)cc2)ccc1O | – | -15.7
C/C=C/c1ccc(OC)cc1 | inactive | –
O=C1CN(/N=C/c2ccc([N+](=O)[O-])o2)C(=O)N1 | 15.6 µM (active) and 54.3 µM (active) and 48.6 µM (active) | –
CC(C)(Oc1ccc(C2CC2(Cl)Cl)cc1)C(=O)O (stereo not given) | inactive | –
CNC[C@H](O)c1cccc(O)c1 | inactive | –
CC(=O)NS(=O)(=O)c1ccc(N)cc1 | inactive | –
CCC1(c2ccccc2)C(=O)NCNC1=O | inactive | –
CCCN(CCC)S(=O)(=O)c1ccc(C(=O)O)cc1 | inactive | –
